From PubChem BioAssay
Most compounds without a hit are left out; they make up all but 1.5% or so of the library.
Bcl-xL primary – inhibitors of human Bcl-xL; Q07817; GST-Bcl-xL / FITC-Bim BH3 peptide fluorescence polarization; inhibition, % at 10.9 µM; actives 0.7% (n = 320,000); AID 2129;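 active = inhibition above the mean of all tested compounds plus 3 SD, cutoff set per campaign, cut at about 30% in these data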;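 also: inhibitors lower millipolarization by displacing the labeled peptide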
MCL1 BIM primary – MCL1-BIM-BH3 interaction inhibition (human); Q07820; actives 0.68% (n = 320,000); GST-MCL1 / FITC-Bim-BH3 fluorescence polarization; AID 2057; inhibition, % at 10.9 µM;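 active = inhibition above the mean inhibition of all tested compounds plus 3 SD, set per campaign, cut at about 40% in these data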;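 also: higher means more loss of mP so more displacement of Bim peptide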
EBV gp42 block – EBV gp42 inhibition. Fluorescence polarization binding assay, mP read-out. inhibition, % (tested at 21.74 µM). actives 0.42% (n = 220,000). AID 1085; in the data active = inhibition above about 50%
eLon inh – E. coli protease La inhibition. P0A9M0. purified E. coli Lon protease, fluorescence polarization. inhibition, % at 7.94 µM. actives 0.42% (n = 360,000). AID 602123; in the data active = inhibition above about 13%, passing the limit was not always enough
MEX-5 binding – C. elegans MEX-5 TCR-2 RNA binding activity. activity score (negative = inhibition of binding), % at 10 µM. MEX-5/FITC-TCR2 RNA binding, fluorescence polarization; active compounds read low. actives 0.38% (n = 300,000);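 active = inhibition past about -25% in most replicates, and total fluorescence under double the plate's negative control median, limit read from the data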
GLD-1 RNA inh – GLD-1-TGE RNA interaction inhibition (C. elegans). Q17339. purified GLD-1 + fluorescein TGE RNA, fluorescence polarization. inhibition, % at 5.96 µM. AID 2280. actives 0.44% (n = 320,000);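 active = percent inhibition above a per-plate cutoff, the plate mean of test compounds plus 3 SD, cut at about 30% in these data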
Target sequence (Q17339 whole entry, looked up): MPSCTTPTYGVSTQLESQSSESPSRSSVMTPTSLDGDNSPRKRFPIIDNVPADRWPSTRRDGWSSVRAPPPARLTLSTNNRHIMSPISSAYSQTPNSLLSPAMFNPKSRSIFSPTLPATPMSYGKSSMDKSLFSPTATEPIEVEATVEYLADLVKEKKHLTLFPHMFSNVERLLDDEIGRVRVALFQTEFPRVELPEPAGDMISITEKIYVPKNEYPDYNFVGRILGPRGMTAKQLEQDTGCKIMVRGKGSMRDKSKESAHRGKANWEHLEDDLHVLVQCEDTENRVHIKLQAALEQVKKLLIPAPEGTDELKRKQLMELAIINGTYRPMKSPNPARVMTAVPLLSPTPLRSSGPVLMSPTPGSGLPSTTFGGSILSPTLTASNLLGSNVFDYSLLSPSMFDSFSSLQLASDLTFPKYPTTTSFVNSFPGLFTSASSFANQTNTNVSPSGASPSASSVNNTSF
Bcl-xL conf – Bcl-xL (human) inhibition, MCL1 counter-screen confirmation | inhibition, % at 10.9 µM | AID 2166 | GST-Bcl-xL / FITC-Bim BH3 peptide FP binding | actives 54% (n = 1,700) | shares compounds with MCL1 BIM primary;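 active = inhibition above a cutoff equal to the mean inhibition of all tested compounds plus 3 SD, cut at about 30% in these data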
MCL1 BIM confirm – MCL1-BIM-BH3 interaction inhibition, confirmation. shares compounds with MCL1 BIM primary. GST-MCL1 / FITC-Bim-BH3 fluorescence polarization. inhibition, % at 10.9 µM. actives 61% (n = 1,700);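 active = inhibition above the average of all tested compounds plus 3 SD, cut at about 40% in these data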
A number is an active result; – = inactive; · = no result shown.

SMILES	Bcl-xL primary	MCL1 BIM primary	EBV gp42 block	eLon inh	MEX-5 binding	GLD-1 RNA inh	Bcl-xL conf	MCL1 BIM confirm
COc1ccc(C(=O)NC(=S)Nc2cccnc2)cc1[N+](=O)[O-]	–	41.6	–	–	–	–	–	–
CC1CCN(CC(=O)NCc2ccco2)CC1	–	68	–	–	–	–	–	–
CC1(C(=O)NCc2ccc(Cl)cc2)CCN1C(=O)c1cccc(F)c1 (stereo unspecified)	·	·	·	–	·	·	·	·
CCCCCC#CCC#CCC#CCC#CCCCC(=O)O	–	96.2	–	·	–	–	–	86.2
O=C(O)c1cc(O)c2c(c1)C(=O)c1cccc(O)c1C2=O	114.3	146.6	–	–	-27.7	89.4	117.6	144.3
O=C(COc1ccccc1[N+](=O)[O-])Nc1ccc2c(c1)OCO2	–	–	–	–	–	–	·	·
COc1ccc(N2CCN(C3CCCCC3NS(=O)(=O)c3ccc(Cl)cc3)CC2)cc1 (stereo unspecified)	–	–	·	–	–	–	·	·
O=C(CC1C(=O)NCCN1C(=O)Nc1ccc(F)cc1)Nc1ccc(F)cc1 (stereo unspecified)	–	–	–	–	–	–	·	·
CCOC(=O)CSc1nnc(-c2cc(OC)c(OC)c(OC)c2)o1	–	–	–	–	–	–	·	·
COc1ccccc1CN=c1c([N+](=O)[O-])nn(-c2ccc3c(c2)OCCO3)n1O	–	–	–	–	–	–	·	·
Cc1cc(=O)[nH]c(-n2[nH]c3c(c2=O)CCCC3)n1	66.7	70.9	–	–	–	52.6	32.2	40.5
Cc1ccc(C2OC34CCCCCC3C(C#N)(C(=N)O4)C2(C#N)C#N)cc1 (stereo unspecified)	–	–	–	–	–	–	·	·
O=C1OC(C(=O)O)Cc2ccccc21 (stereo unspecified)	–	64.2	–	–	–	–	–	–
CN(C)c1ccc(C=C2SC(=S)NC2=O)cc1	·	·	·	–	·	·	·	·
CC1=Nc2ccccc2/C1=C\c1nc(-c2ccc(C(F)(F)F)cc2)oc1O	60	58	–	–	·	–	100	126
CCCCCn1c(SCC(=O)c2ccccc2)nc2cc(C(=O)NCC3CCCO3)ccc2c1=O (stereo unspecified)	·	·	·	–	·	·	·	·
CCS(=O)(=O)NCc1ccc2[nH]c3c(c2c1)CCCC3	59	73	–	·	–	40	49	70
Cc1ccc(C)c(C(C)NC(=O)Cc2cccs2)c1 (stereo unspecified)	–	–	·	–	–	–	·	·
CC(C)Nc1ncnc2c1ncn2[C@H]1CN(C2CCCC2)C[C@@H](CO)O1	·	·	·	–	·	·	·	·
O=C1CSC(c2ccc(Cl)cc2)N1Nc1nc(N2CCOCC2)nc(N2CCOCC2)n1 (stereo unspecified)	–	–	–	–	–	–	·	·
CCN(CC)C(=O)COC(=O)c1cc(-c2ccc(OC)cc2)nc2ccccc12	–	–	–	–	–	–	·	·
Cc1ccc(C=C2C(Cl)=C(Cl)C(Cl)=C2Cl)cc1	–	68.7	–	·	–	–	–	–
COc1ccc(S(=O)(=O)Nc2cccc3c2O[C@H](CN(C)S(=O)(=O)c2ccccc2)[C@@H](C)CN([C@H](C)CO)C3=O)cc1	·	·	·	–	·	–	·	·
O=C(/C=C/c1ccco1)NC(=S)Nc1cccc(C(=O)O)c1	37	61	·	–	-34	–	31	52
O=S(=O)(NCc1ccco1)c1cccc2cccnc12	–	154	–	–	–	–	–	–
SMILES	Bcl-xL primary	MCL1 BIM primary	EBV gp42 block	eLon inh	MEX-5 binding	GLD-1 RNA inh	Bcl-xL conf	MCL1 BIM confirm
O=C1C2C3C=CC(CC3)C2C(=O)N1c1ccc(F)cc1 (stereo unspecified)	–	–	·	–	–	–	·	·
O=[N+]([O-])c1ccc(/C=N/n2cnc3ccccc32)s1	52.0	72.1	–	–	-41.3	–	71.2	76.3
O=C(O)C1Nc2ccc(OC(F)(F)F)cc2C2C=CCC12 (stereo unspecified)	47.7	106.4	·	·	–	–	–	66.9
Cc1nn(-c2ccccc2)c(Cl)c1/C=N/O	–	119.4	–	–	–	–	–	–
CC(=O)c1cccc(NC(=O)C2Cc3c(-c4ccc5c(c4)OCO5)ccnc3O2)c1 (stereo unspecified)	·	·	·	–	·	·	·	·
COc1cccc(C(=O)OCC(=O)Nc2sc3c(c2C(N)=O)CCC3)c1O	–	50.3	·	–	·	–	–	44.8
O=C(CNc1cccc(S(=O)(=O)N2CCCC2)c1)Nc1ccc(F)cc1F	–	–	·	–	–	–	·	·
O=C(NCc1nnnn1-c1ccc(F)cc1)c1ccc2c(c1)OCO2	·	·	·	–	·	·	·	·
O=C(O)C1Sc2[nH]c(=O)sc2C2c3cc(Cl)ccc3OC(=O)C12 (stereo unspecified)	–	–	–	–	–	–	·	·
O=C1CCC(C(=O)N2CCSCC2)CN1Cc1cccc(C(F)(F)F)c1 (stereo unspecified)	–	–	·	–	–	–	·	·
COc1cc(OC)c(OC)cc1/C=C/c1cc(C(=O)O)c2ccccc2n1	–	–	–	–	–	–	·	·
C[C@H](CO)N1C[C@H](C)[C@H](CN(C)C(=O)Nc2cccc(Oc3ccccn3)c2)OCc2cnnn2CCCC1=O	·	·	·	–	·	·	·	·
CN(c1ncc(C(F)(F)F)cc1Cl)N1C(=O)c2cccc(N)c2C1=O	59	62	57	–	–	84	47	66
Cn1cnc(S(=O)(=O)Nc2ccccc2N2CCOCC2)c1	–	–	–	–	–	–	·	·
COc1cc(C)c(CNc2cccc(C)c2)cc1C	–	–	–	–	–	–	·	·
COC(=O)c1ccccc1NCc1cc(=O)oc2cc(O)c(O)cc12	–	60	·	–	-28	–	–	65
COc1ccc(NC(=O)C2Cc3ccccc3CN2C(=O)c2ccccc2)cn1 (stereo unspecified)	81	77	64	–	-38	55	75	93
Cc1cc(C=O)c2c(c1)C=CC1(Oc3ccccc3C(=O)N1C)O2 (stereo unspecified)	58	53	–	·	–	109	–	–
CSc1ccccc1OCc1cc(C(=O)N(C)C(C)c2nc(C)cs2)no1 (stereo unspecified)	–	–	·	–	–	–	·	·
CS(=O)(=O)c1ccc(NC(=O)c2ccc3c(c2)S(=O)(=O)N=C2CCCCCN23)cc1	–	–	·	–	–	–	·	·
CCOC(=O)C1Nc2ccc(C(=O)O)cc2C2C=CCC12 (stereo unspecified)	36.8	89.1	·	–	–	–	32.3	48.4
CCc1cccc2cc3c(N)c(C(=O)Nc4ccc(S(=O)(=O)N5CCCC5)cc4)sc3nc12	104	94	81	–	–	61	43	67
CC1(OC(=O)c2cccs2)C(=O)C=C2C=C3CCCN3C=C2C1=O (stereo unspecified)	–	62.8	–	–	-27.5	–	43.8	63.2
CCOC(=O)[C@H]1[C@H]2COc3ccc(C)cc3[C@@H]2N2C(=O)CN(Cc3ccc(Cl)cc3)C(=O)[C@@]12C	–	–	·	–	·	–	·	·
